The text below walks through data of PubChem BioAssay AID488969 (Vanderbilt High Throughput Screening Facility, 2010).

Over roughly 110,000 compounds, “z-score” has its median near -0.1; the highest 2% begin near 2. The sample holds the highest values, similar compounds and a random draw of the others, so the mix is not that of the screen. The source made the active and inactive calls.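 Rule for the calls: active = z-score in the third read window above 3 or below -3; inactive = the rest.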

In this experiment the target is Metabotropic glutamate receptor 8 (Rattus norvegicus) (UniProt P70579). Put plainly: mGluR8 Gi/Go-coupled signaling modulation – cell-based, rat, thallium flux, HTS, primary screen (AID 488969). As to conditions: HEK293 rat mGluR8, GIRK (G protein-gated inwardly rectifying potassium channel) thallium flux, FluoZin2; at 10 µM; stronger effect = higher value; submaximal glutamate (EC20) added with thallium.
Metabotropic glutamate receptor 8 (Rattus norvegicus), sequence (P70579 whole entry, looked up): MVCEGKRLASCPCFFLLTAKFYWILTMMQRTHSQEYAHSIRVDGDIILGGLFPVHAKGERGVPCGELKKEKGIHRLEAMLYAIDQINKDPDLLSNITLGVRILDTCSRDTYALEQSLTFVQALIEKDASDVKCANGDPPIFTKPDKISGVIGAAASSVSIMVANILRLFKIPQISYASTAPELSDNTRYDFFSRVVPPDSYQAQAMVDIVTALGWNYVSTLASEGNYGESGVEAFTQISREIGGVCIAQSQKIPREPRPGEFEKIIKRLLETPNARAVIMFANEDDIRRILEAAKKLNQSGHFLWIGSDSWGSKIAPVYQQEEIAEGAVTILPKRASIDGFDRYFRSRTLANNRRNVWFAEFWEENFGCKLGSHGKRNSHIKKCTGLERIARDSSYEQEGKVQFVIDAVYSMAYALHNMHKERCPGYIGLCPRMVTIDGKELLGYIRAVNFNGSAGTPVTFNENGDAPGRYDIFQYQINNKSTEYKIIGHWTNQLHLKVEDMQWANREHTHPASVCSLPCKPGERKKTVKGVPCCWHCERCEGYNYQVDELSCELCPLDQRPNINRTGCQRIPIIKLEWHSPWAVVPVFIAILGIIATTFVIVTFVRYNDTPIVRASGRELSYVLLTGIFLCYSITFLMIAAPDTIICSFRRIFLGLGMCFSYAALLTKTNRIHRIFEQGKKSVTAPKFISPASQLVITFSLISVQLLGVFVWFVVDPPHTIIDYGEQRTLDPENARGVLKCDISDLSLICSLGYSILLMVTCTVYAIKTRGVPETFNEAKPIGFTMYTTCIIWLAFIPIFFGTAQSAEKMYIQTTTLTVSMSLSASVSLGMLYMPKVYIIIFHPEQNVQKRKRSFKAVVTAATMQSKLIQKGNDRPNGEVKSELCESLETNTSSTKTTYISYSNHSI
As to `O=C(NCc1ccco1)c1cc(-c2ccc3c(c2)OCO3)on1`, the z-score came out at -0.862. As to `COc1cc2[nH]c(=O)n(CCC(=O)N3CCC(N4CCCCC4)CC3)c(=O)c2cc1OC`, the z-score was 0.8.

In turn, `Cn1cccc1Cc1nnc(SCC(=O)NC2CCCC2)n1-c1ccc(F)cc1` displayed a z-score of 2.33. `O=C(NC(Nc1nc2ccc([N+](=O)[O-])cc2s1)(C(F)(F)F)C(F)(F)F)c1ccccc1Cl`: the z-score is 9.65 (active). `O=C(NCc1cccnc1)C1CCN(C(=O)c2ccc(Cl)cc2Cl)CC1` came in with a z-score of -0.0203. For `COc1ccc(OC)c(-n2c(-c3cnccn3)n[nH]c2=S)c1` the value was -0.441; for `CCC(=O)N1CCN(c2nc3ccccc3s2)CC1`, -0.0557. For `N/C(Cc1cccs1)=N\OC(=O)COc1ccccc1` the value was -1.06; for `COc1cc2c(cc1NC(=O)c1cccc(Br)c1)CCCC2`, 0.201. Molecule `COc1cc(Nc2nc(SCC#N)nc3ccccc23)cc(OC)c1OC` registered a z-score of 2.31.

Regarding `FC(F)(F)COc1nc(N2CCCCC2)nc(N2CCNCC2)n1`, the z-score was 2.6. On to `CNC(=S)N1CCN(c2ccc([N+](=O)[O-])cc2)CC1`, for which the z-score is -0.188.

Turning to `Cn1c(=O)cc(OCCCC(=O)Nc2ccccn2)c2ccccc21`, the z-score amounted to -0.243. Molecule `O=S(=O)(NCC1CCCO1)c1ccc(S(=O)(=O)N2CCc3ccccc3C2)cc1` (stereo not given) displayed a z-score of 0.1. Molecule `Cc1cc(-n2ccc(=O)[nH]c2=O)nc(-c2ccccc2)n1` registered a z-score of -0.208. As to `COC(=O)c1ccc(-n2c(C)cc(C(=O)CSc3ccc(NC(C)=O)cc3)c2C)cc1`, the z-score was 3.5 (active). In turn, `COC(=O)c1sccc1NC(=O)c1c(C)cc(=O)oc1C` yielded a z-score of -0.28. In turn, `O=C(Nc1ncc(Cl)cn1)c1cccs1` came in with a z-score of 0.0318. For `O=C(NCc1ccco1)c1sc(=S)n2c1[nH]c(=O)c1ccccc12` the value was 2.75; for `Cc1csc(N(C(=O)c2ccc(S(=O)(=O)N(C)C)cc2)c2ccccc2)n1`, 0.4; for `O=C(NC(=S)Nc1ccc(N2CCOCC2)cc1)c1ccco1`, 3.46 (active). For `CCn1c(=N)n(CC(O)COc2cccc(C)c2)c2ccccc21` (stereo not given) the value was 0.778; for `CCOC(=O)Nc1ccc(S(=O)(=O)Nc2cc(C)nc(C)n2)cc1`, -0.12; for `CCCCOc1ccc(-c2nnn(CC(=O)NCc3ccco3)n2)cc1`, 2.02.

Molecule `CCOc1ccc(Nc2ncnc3c2cnn3Cc2ccccc2)cc1` gave a z-score of 2.26.

`Cc1ccccc1NC(=S)NC(=O)c1cncc(Br)c1`: the z-score is 6.92 (active). In the case of `CC(C)(C)C1CCC2(CC1)Nc1cccc3cccc(c13)N2`, the z-score was 4.88 (active). For `CCOc1ccc2nc(NC(=O)CS(=O)(=O)c3ccc(C)cc3)sc2c1` the value was -0.503. With `Cc1cc(C(=O)OCC(=O)Nc2ccc(F)cc2)c(C)o1`, the z-score amounted to 2.45. For `O=C(NNC(=O)c1cnccn1)c1cccc([N+](=O)[O-])c1` the value was -0.417; for `CCc1ccc(S(=O)(=O)N2CC(=O)Nc3ccccc32)cc1`, -0.195. For `COc1ccc2nc(N3C(=O)CC(Cc4ccc(Cl)cc4)C3=O)sc2c1` (stereo not given) the value was -0.21; for `CCOC(=O)C1=C(CC)Nc2ccccc2N=C1NC(=O)c1cc(S(=O)(=O)N(C)C)ccc1Cl`, 0.243; for `CSc1nc(Sc2ccccc2)c2ccccc2n1`, 4.56 (active). For `CCN1CCN(Cc2cccc(Oc3ccccc3)c2)CC1` the value was 0.156; for `O=C(Nc1ccc(F)cc1)c1ccc(-n2ccnc2)nc1`, -0.238; for `CCOC(=O)Cc1csc(NC(=O)CSc2nnc(C(C)C)n2CC)n1`, 0.0208. In turn, `CSc1nc(Sc2ccc(Cl)cc2)c2ccccc2n1` displayed a z-score of 0.0499. In turn, `COc1ccc(OC)c(NC(=O)Nc2ccc(Cl)cc2)c1` yielded a z-score of 0.245. Regarding `Cc1ccc(Cl)cc1N1CCN(C(=O)CSc2nnc3n2C(C)(C)Cc2ccccc2-3)CC1`, the z-score amounted to 1.18. For `O=[N+]([O-])c1ccc(NC(=S)NCCc2ccc(Cl)cc2)cc1` the value was 0.129; for `C=CCn1c(=S)[nH]c2ccc(Br)cc2c1=O`, 15 (active); for `CCN(CC)c1ccc2cc(C=O)c(=O)oc2c1`, 17.6 (active).

Consider `COc1ccc(OC)c(CN(CCCN2CCOCC2)S(=O)(=O)c2ccc(NC(C)=O)cc2)c1`, for which the z-score is -0.129. Molecule `CN(C)S(=O)(=O)N1CCN(C(=O)N(c2ccccc2)c2ccccc2)CC1` registered a z-score of -0.395. `COc1ccc(NC(=S)NNC(=O)c2ccccc2OC(F)F)cc1`: the z-score was found to be 0.204. For `CCc1ccc(CNc2ccc(N3CCN(C(C)=O)CC3)cc2)cc1` the value was 0.968; for `CCCn1nnnc1NC(=O)c1cccs1`, 0.876. As to `CC1=C/C(=N\NC(=O)c2ccccc2)CC1`, the z-score is -0.0871.

`CCCN1C(=O)c2cccc3c(N4CCCCC4)ccc(c23)C1=O` displayed a z-score of -0.337. Take `Cc1cccc(C(=O)N2CCN(Cc3ccc4c(c3)OCO4)CC2)c1`: the z-score came to -0.0762.

Molecule `Cc1cc(NC(=O)CSc2nc3ccccc3n2CC(=O)N2CCCCC2)no1` registered a z-score of 0.0584.

Molecule `CCOc1[nH]n(-c2ccccc2)c(=O)c1C=Nc1ccc(Cl)cc1` showed a z-score of 0.655. For `COC(=O)c1cccc(NC(=O)CSc2nnc(COc3ccccc3)n2C)c1`, the z-score was -0.736. In the case of `Cc1cccc(NC2=NC(=S)N(c3ccc(C(=O)O)cc3)C23CCCCC3)c1`, the z-score was -0.194. Turning to `Cc1cc(/C=C2/NC(=O)NC2=O)c(C)n1-c1ccccn1`, the z-score was -0.389.

Take `c1ccc(-c2ccn3nnnc3n2)cc1`: the z-score was -0.244.

`O/N=C/c1cn(-c2ccccc2)nc1-c1ccc2c(c1)OCCO2` showed a z-score of -0.458. For `S=C(NCc1ccco1)Nc1cccc(Cl)c1` the value was 0.899; for `CCCCN1CCc2[nH]c(=S)[nH]c(=O)c2C1`, -0.178.

As for `Cc1cccc(-n2c(SCC(=O)Nc3ncc(Cl)cc3Cl)nc3ccccc32)c1`, the z-score amounted to -0.585.

Regarding `Cc1ccc2nc(-c3ccc(NC(=S)NC(=O)C(C)C)cc3)sc2c1`, the z-score was -0.127. For `Cc1ccnc(NC(=S)NC(=O)/C=C/c2ccco2)c1` the value was 3.2 (active); for `CCC1=NC(c2ccc(OC)cc2OC)N(O)C1(C)C` (stereo not given), -0.547. For `COC(=O)c1cccc(CSc2nc3ccccc3[nH]2)c1` the value was 0.475.

In turn, `O=C(NN1CCOCC1)c1cc(-c2ccccc2)nc2ccccc12` came in with a z-score of -0.494. As to `CCc1ccc(N2CC(C(=O)Nc3ccc(C)c(S(=O)(=O)N4CCOCC4)c3)CC2=O)cc1` (stereo not given), the z-score is 0.319. Molecule `CSc1nc2ccccc2cc1/C=C(\C#N)c1cccc(Cl)c1` gave a z-score of 0.938.

On to `O=C(CN1CCCCCCC1)N/N=C/c1ccc(F)c(F)c1`, for which the z-score was -0.563. For `Cc1cc(C)n(-c2cc(N3CCN(S(=O)(=O)c4ccc5ccccc5c4)CC3)ccc2[N+](=O)[O-])n1` the value was -0.296.
